Compound activity deposited in PubChem by Center for Chemical Genomics, University of Michigan.
Dicer inh – blocks human Dicer maturation of pre-miR-21; z-score at 25 µM; cat-ELCCA pre-miR-21 Dicer processing, chemiluminescence; hits give high values; Q9UPY3; AID 1347074; 6% of 47,000 active; in the data active = z-score above about 3, passing the limit was not always enough;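 also: plate controls were vehicle for no effect and no enzyme for full effect; higher signal means more uncleaved substrate so more Dicer inhibition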
Numbers without * were called inactive. The full list was thinned out, with hits kept by preference.

SMILES | Dicer inh
O=C1CC(N2CCN(c3ccccc3)CC2)C=C1Nc1ccc(Cl)cc1 (stereo not drawn) | 1.9
O=C1c2oc3ccccc3c(=O)c2C(c2cccc(O)c2)N1Cc1ccccc1Cl (stereo not drawn) | 1
CCn1c(NCc2ccncc2)nc2ccccc21 | 2
CCOc1ccc(N(C)S(=O)(=O)c2ccc(Cl)cc2)cc1 | 3.1*
O=C(CSc1nncn1-c1ccc(OCc2ccccc2)cc1)Nc1ccccc1 | -1.2
COc1ccc(-c2cnc3cc(-c4ccc(C)cc4)nn3c2N)cc1OC | -0.16
O=S(=O)(CCO)c1ccc(C(F)(F)F)cn1 | -1.2
O=C(c1ccccc1)N1c2ccccc2OC1c1ccc2c(c1)OCO2 (stereo not drawn) | -0.43
c1ccc2[nH]c(-c3ccc(-c4nc5ccccc5o4)cc3)nc2c1 | 0.34
COc1ccc(C(=O)CSc2nc(C)cc(C)n2)cc1C | -0.42
Cc1nn(-c2ccccc2)c2nc(-c3ccncc3)cc(C(F)(F)F)c12 | 0.04
NNC(=O)/C(=C\c1ccccc1Cl)NC(=O)c1ccccc1 | 1.2
O=C(c1cn(CC(=O)N2CCCCC2)c2ccccc12)C1CC1 | 1
Fc1ccc(CNC(=S)NC(Cc2ccccc2)c2ccccc2)cc1 (stereo not drawn) | 1.2
O=C(O)c1cccc([N+](=O)[O-])c1C(=O)Nc1ccc(Cl)c(Cl)c1 | 1.5
O=C(Nc1nnc(CCSc2ccc3ccccc3c2)s1)c1ccco1 | 1
Cc1onc(-c2c(Cl)cccc2Cl)c1NC(=O)NNc1ncccc1-n1cccc1 | 1
CSc1nn(-c2ccccc2)cc1C(N)=S | -0.12
COC(=O)c1c(C)nc(C)c2c(=O)oc3ccccc3c12 | 0.08
CC(=O)OCCn1c(=O)[nH]c(=O)c2nsnc21 | -0.17
CCCCn1c(NCc2ccccn2)nc2ccccc21 | 1.2
CSCCC1Oc2ccc(Cl)cc2C2CC(c3ccccc3O)=NN12 (stereo not drawn) | -1.1
CCOC(=O)CCN1C(=O)c2ccccc2C1=O | 0.31
O=C(NCC1CCCO1)c1ccc(COc2ccc(F)cc2)o1 (stereo not drawn) | 2.9
N#Cc1c(-n2ncnc2-c2cccnc2)sc2c1CCCCC2 | -2.8
SMILES | Dicer inh
C=CCN1C(=O)C2(/C(=C(/O)c3ccc(C)c(F)c3)C(=O)C(=O)N2CCCN(C)C)c2ccccc21 (stereo not drawn) | 0.17
Cc1cc2n(n1)C(c1ccsc1)Nc1c(C)cccc1-2 (stereo not drawn) | -0.46
CCN(Cc1c(C(=O)O)nnn1-c1nonc1N)c1ccccc1 | 2.6
O=C(O)CSCC(=O)Nc1cnccn1 | -0.7
COc1ccc(-c2nc3ccccc3o2)cc1N | 4.3*
COC(=O)c1ccc2c(c1)C1C=CCC1[C@@H](c1ccc(C(=O)O)cc1)N2 (stereo partly drawn) | -1.7
Cn1nc([N+](=O)[O-])nc1Sc1nnc(-c2ccco2)o1 | 0.36
CC1CCN(C(=O)N2c3ccccc3Sc3ccccc32)CC1 | -0.44
CCOC(=O)C1=C(C)NC2=C(C(=O)CC(C)(C)C2)C1c1ccc(OC)cc1 (stereo not drawn) | -1.1
O=C(O)CCC1=NN2C=Nc3sc4c(c3C2NC1=O)CCCC4 (stereo not drawn) | 3.3*
CCOC(=O)C1=C(C)Nc2nc3ccccc3n2C1/C=C/c1ccccc1 (stereo not drawn) | 3.8*
Cn1cc(C(=O)c2ccc(Cl)cc2)cc1/C=C(\C#N)C(=O)c1ccco1 | 0.42
O=C(Nc1ccccc1)N1c2ccccc2CCc2ccccc21 | 0.06
Cc1c2c(=O)n(-c3ccccc3)[nH]c2cc(=O)n1Cc1ccco1 | 3.3*
COC(=O)c1ccc(C2Oc3c(OC)cccc3C3CC(c4cccs4)=NN32)cc1 (stereo not drawn) | -1.6
O=C(NNc1ccccc1)Nc1cc(Cl)sc1Cl | 0.56
Cc1cc(Sc2ccc(C(F)(F)F)cc2[N+](=O)[O-])c(Cl)cc1Cl | -0.53
O=C(c1cccnc1)N1CCN(C(=O)c2ccco2)CC1 | 4.7*
COC(=O)Cc1nc(NS(=O)(=O)c2cccc(C(F)(F)F)c2)sc1C | 0.17
CNC(C)CN1c2ccccc2Sc2ccccc21 (stereo not drawn) | 2.6
Cc1ccc(CN2C(=O)CSC2c2cccc(Br)c2)cc1 (stereo not drawn) | 0.26
Cc1oc(N)c(S(=O)(=O)/C(C#N)=C/c2cc(Cl)cc(Cl)c2)c1C | 0.36
CN(C)S(=O)(=O)c1ccc2c3c(cccc13)C(=O)N2C(=O)c1cccnc1 | -1.3
COc1ccc(CN2COc3ccc(Br)cc3C2)cc1 | 2.5
C=CCN1C(=O)C(O)(CC(=O)c2ccccc2)c2ccccc21 (stereo not drawn) | -0.1
SMILES | Dicer inh
COc1ccccc1Nc1snc2sc(C(=O)c3ccc(C)cc3)c(N)c12 | 0.98
CCSCCOC(=O)C1=C(C)NC2=C(C(=O)CC(c3cccs3)C2)C1c1ccc(O)c(OC)c1 (stereo not drawn) | 5.4*
Cc1ccc(S(=O)(=O)N(C(=O)c2cccnc2)c2ccc3oc(=O)sc3c2)c(C)c1 | 8.4*
Cc1nc2ccccn2c1-c1csc(Nc2cccc(O)c2)n1 | 6.5*
O=[N+]([O-])c1ccc(NCCCCCO)nc1 | 0.11
COc1ccc(C2C(C(=O)OC(C)(C)C)C(=O)CC(C)(O)C2C(=O)OC(C)(C)C)cc1OC (stereo not drawn) | 0.04
O=C(Cc1c(F)cccc1Cl)NC(=O)Nc1ccc(Cl)cc1 | 0.22
COc1ccc(CNCc2ccc3c(c2)OCO3)cc1 | 0.97
